Measured values taken from PubChem BioAssay (Tox21).
Results filed as inconclusive are left out. Where a call stands in place of a potency, no number is given. Activity calls are given as the source filed them. The call rests on the fitted dose curve.

What follows are compounds tested against Vitamin D3 receptor (Homo sapiens) (UniProt P11473) (assay: qHTS assay to identify small molecule agonists of the vitamin D receptor (VDR) signaling pathway (AID 743222)). Conditions: HEK293T VDR-UAS-bla, beta-lactamase FRET ratio, 16 h; series mostly up to 63.5 µM.
Chain of Vitamin D3 receptor (Homo sapiens) (P11473 whole entry, looked up): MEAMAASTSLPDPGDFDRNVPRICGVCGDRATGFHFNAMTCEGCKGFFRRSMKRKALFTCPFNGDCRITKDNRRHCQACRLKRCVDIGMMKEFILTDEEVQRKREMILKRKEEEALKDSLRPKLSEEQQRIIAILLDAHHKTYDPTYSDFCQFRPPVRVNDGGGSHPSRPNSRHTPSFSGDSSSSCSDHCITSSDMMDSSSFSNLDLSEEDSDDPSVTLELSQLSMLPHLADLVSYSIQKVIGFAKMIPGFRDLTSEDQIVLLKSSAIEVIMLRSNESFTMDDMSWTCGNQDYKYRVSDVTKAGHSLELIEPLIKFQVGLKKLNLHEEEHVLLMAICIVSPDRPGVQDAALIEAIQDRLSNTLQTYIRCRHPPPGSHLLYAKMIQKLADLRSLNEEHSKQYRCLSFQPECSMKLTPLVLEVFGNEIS
From the text: National Center for Advancing Translational Sciences [NCATS]
NIH Chemical Genomics Center [NCGC]
U.S. Environmental Protection Agency [EPA]
National Institutes of Environmental Health Sciences [NIEHS]
National Toxicology Program [NTP]
U.S. Food and Drug Administration [FDA]
The vitamin D receptor (VDR), a member of nuclear hormone receptor superfamily, plays a critical role in calcium homeostasis and bone metabolism. It is also involved in cell differentiation and growth, and thrombogenicity.
Tox21 Assay Protocol Summary:
VDR-bla cells were dispensed at 2,000 cells/6 uL/well into black wall/clear-bottom 1536-well plates using a Multidrop Combi (Thermo Fisher Scientific, Waltham, MA) dispenser. After the assay plates were incubated at a 37C and 5% CO2 for 4 h, 23 nL of compounds dissolved in DMSO, positive controls or DMSO only was transferred to the assay plate by a Pintool station (Kalypsys, San Diego, CA). The plates were incubated at 37C and 5% CO2 for 16 h. After 1 uL of LiveBLAzerTM B/G FRET substrate was added using a Bioraptr Flying Reagent Dispenser (FRD) workstation (Beckman Coulter, Indianapolis, IN, USA), the plates were incubated at room temperature for 2 h, and fluorescence intensity was measured by an Envision plate reader (PerkinElmer, Shelton, CT).
Potency means the concentration at half of the fitted maximal effect.

SMILES	Potency
O=C(OCCc1ccccc1)c1ccccc1	inactive
CN(C)c1ccc(CCO)cc1	inactive
C1CCCNCCC1	inactive
CNC(=O)CN(CCN(CCN(CC(=O)[O-])CC(=O)NC)CC(=O)[O-])CC(=O)[O-].O.[Gd+3]	inactive
O=C1CCC(=O)O1	inactive
N=c1ccn2c(n1)O[C@H]1[C@H](O)[C@@H](CO)O[C@H]12	inactive
CC(CC=O)c1ccccc1 (stereo not given)	inactive
Cc1nn(C)c(Oc2ccccc2)c1/C=N/OCc1ccc(C(=O)OC(C)(C)C)cc1	inactive
C=CC(=O)OCCOc1ccccc1	inactive
NC(=O)C(c1ccccc1)(c1ccccc1)[C@@H]1CCN(CCc2ccc3c(c2)CCO3)C1	inactive
Cc1cc(C(=O)O)ccc1[N+](=O)[O-]	inactive
O=C(O)C(S)C(S)C(=O)O (stereo not given)	inactive
NCCCN1CCOCC1	inactive
CCO[C@H](Cc1ccc(OCCc2ccc(OS(C)(=O)=O)cc2)cc1)C(=O)O	inactive
Cc1cccc(C)c1NC(=O)CN(CC(=O)O)CC(=O)O	inactive
COC(=O)c1ccc(I)cc1S(=O)(=O)NC(=O)Nc1nc(C)nc(OC)n1	inactive
COC(=O)C1=C(C)NC(COC(N)=O)=C(C(=O)OC(C)C)C1c1cccc(Cl)c1Cl (stereo not given)	29.8 µM (active)
C/C=C/C=C/CO	inactive
CCCCC(=O)OCC(=O)[C@H]1[C@H](C)C[C@H]2[C@@H]3C[C@H](F)C4=CC(=O)C=C[C@]4(C)[C@@]3(F)[C@@H](O)C[C@@]21C	inactive
C=CCOC(=O)CCC1CCCCC1	inactive

SMILES	Potency
CCCCCCCCCc1ccc(OCCOCCO)cc1	inactive
CN(C)CCN(Cc1ccccc1)c1ccccn1	inactive
CCCCCCCCCCO[C@@H]1O[C@H](CO)[C@@H](O)[C@H](O)[C@H]1O	inactive
CN(C)c1ccc(C(c2ccccc2)c2ccc(N(C)C)cc2)cc1	inactive
CC(C)Cc1ccc(C(C)C(=O)OCc2ccccn2)cc1 (stereo not given)	inactive
O=C1OC(=O)C2C3C=CC(C3)C12 (stereo not given)	inactive
CCCCCCCCCCCCCCOS(=O)(=O)O	inactive
Cc1ccc(C(C)OC(=O)C2(C)CCC(C(=O)O)C2(C)C)cc1 (stereo not given)	inactive
CCOC(=O)C(F)(F)F	inactive
C=CC1CC2C=CC1C2 (stereo not given)	inactive
CCCCCCCC/C=C\CCCCCCCC(=O)OCC	inactive
CCCCCCCCCCCCN1CCCCCC1=O	inactive
O=C(NCCO[N+](=O)[O-])c1cccnc1	inactive
O=C1C(O)=C(O)C(=O)C(O)=C1O	inactive
CCNc1cc(O)ccc1C	inactive
CC[N+](C)(CC)CCOC(=O)C(O)(c1ccccc1)C1CCCCC1 (stereo not given)	inactive
CCN(CC)c1ccc(C(=C2C=CC(=[N+](CC)CC)C=C2)c2cc(S(=O)(=O)O)ccc2S(=O)(=O)[O-])cc1	inactive
NCC(=O)CCC(=O)O	inactive
CC(C)(COC(=O)c1ccccc1)COC(=O)c1ccccc1	inactive
O=C(NCC1CN(c2ccc(N3CCOCC3=O)cc2)C(=O)O1)c1ccc(Cl)s1 (stereo not given)	inactive
